# The panel holds about 83,000 compounds, 20% with a hit somewhere; the sample as a whole holds those more often.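 Cell lines were cultured in 96-well plates, exposed to a single compound concentration, and assessed for percent growth 48 hours later.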 Values without a mark were called inactive. Activity calls are given as the source filed them. Rule for the calls: active = growth percent below 10; inactive = the rest.
# Experiments:
# Assay in all cases: NCI-60 one-dose screen, 48 h (100 = growth as untreated, 0 = no growth, -100 = all killed)
# SN12C renal = settings: 10 µM unless noted
# UO-31 renal = settings: 10 µM unless noted
# TK-10 renal = settings: 10 µM unless noted
# ACHN renal = settings: 10 µM unless noted
# CAKI-1 renal = settings: 10 µM unless noted
# A498 renal = settings: 10 µM unless noted
# MOLT-4 leukemia = settings: 10 µM unless noted
# EKVX NSCLC = settings: 10 µM
# CCRF-CEM leukemia = settings: 10 µM
SMILES,growth (SN12C renal),growth (UO-31 renal),growth (TK-10 renal),growth (ACHN renal),growth (CAKI-1 renal),growth (A498 renal),growth (MOLT-4 leukemia),growth (EKVX NSCLC),growth (CCRF-CEM leukemia)
C=CCNCCC#N,109%,102%,110%,105%,113%,120%,107%,,
COc1cc(-c2nn(-c3ccc(NC(=O)c4ccc(Cl)c(Cl)c4)cc3)cc2-c2ccncc2)ccc1Cl,79.4%,36.3%,17.2%,74.1%,44.4%,81.4%,28.7%,73%,
O=C(N/N=C\c1ccc(-c2ccc(Br)cc2)o1)c1cc2oc(-c3cccc(C(F)(F)F)c3)cc2[nH]1,107%,122%,127%,95%,,87.6%,66.6%,142%,0.0711% (active)
O=C(Nc1ccc(-n2cc(-c3ccncc3)c(-c3ccc(Cl)c(O)c3)n2)cc1)c1cc(Cl)cc(Cl)c1,,12.3%,61.3%,57.3%,-32.1% (active),95.9%,24.3%,75.7%,
O=C(CN1CCN(c2cccc(Cl)c2)CC1)N1CCN(c2nnc(-c3ccc(Cl)cc3)c(-c3ccc(Cl)cc3)n2)CC1,75.7%,,,65.3%,,63.1%,36.4%,59%,48.7%
NCCCOc1cc2ccccc2cc1C(=O)Nc1ccc(Cl)cc1OC(=O)c1cc2ccccc2cc1OCCCN,-41.2% (active),,,-96.7% (active),-75.7% (active),,-17% (active),-53.7% (active),

# Source: PubChem BioAssay (NCI)
